Tests used:
Format in all cases: functional
Plasmodium falciparum [1] = assay: GSK_TCMDC: Inhibition of Plasmodium falciparum 3D7 in whole red blood cells, using parasite LDH activity as an index of growth. Test compounds present at 2uM
Plasmodium falciparum [2] = assay: GSK_TCMDC: Inhibition of Plasmodium falciparum Dd2 in whole red blood cells, using parasite LDH activity as an index of growth. Test compounds present at 2uM
HepG2 = assay: GSK_TCMDC: Percent inhibition of human HepG2 cell line. Test compounds present at 10uM.

Compound	Inhibition (Plasmodium falciparum [1]) [%]	Inhibition (Plasmodium falciparum [2]) [%]	Inhibition (HepG2) [%]
CCN(CC)CCc1ccc2c(=O)cc(CCc3cccc(F)c3F)n(CC(=O)N(C)Cc3ccc(-c4ccc(C(F)(F)F)cc4)cc3)c2c1.O=C(O)C(O)C(O)C(=O)O	97	45	98
Cc1nnsc1C(=O)Nc1cccc(-c2ccc(-c3nc4cc(F)ccc4[nH]3)s2)c1	89	22	62
CCS(=O)(=O)c1ccc(-c2cnc3[nH]cc(-c4ccc(N)cc4)c3c2)cc1	92	99	24
CC(C)N1CCCN(C(=O)C2CCN(c3ccc(C(=O)N4CCCC4)cn3)CC2)CC1.Cl	86	12	41
Cl.NC(=O)c1ccccc1Nc1nc(Nc2cccc(N3CCN(CCO)CC3)c2)ncc1Cl	95	98	93
Cc1ccc(CNC(=O)[C@H](CC(C)C)Nc2cc(C)nc(NCc3ccccc3C)n2)cc1.O=C(O)C(F)(F)F	87	35	3
Cl.Oc1cccc(Nc2ccnc3cc(-c4ccccn4)ccc23)c1	96	98	24
NS(=O)(=O)c1cccc(Br)c1	98	0	0
COc1ccc(CNC2CCN(C)CC2)cc1-c1ccc(S(=O)(=O)NC2CCC2)cc1.O=C(O)C(F)(F)F	98	76	58
CCc1ccc(OCc2ccccc2C(=O)Nc2ccc3nc(C)cc(N)c3c2)cc1.Cl	99	74	98
COc1nc(NCC(C)C)nc(Oc2ccc(=O)n(Cc3ccccc3)n2)n1	97	93	1
O=C(Nc1ccc(-c2cccc(-c3nc4ccccc4[nH]3)c2)cc1)c1cnn2cccnc12	99	36	64
CCOC(=O)c1cccc(NC(=O)Nc2cccc(-c3ncc(OCCCN)c4c3nc(-c3nonc3N)n4CC)c2)c1.O=C(O)C(F)(F)F	100	98	16
FC(F)(F)c1ccc2[nH]c(-c3cccc(-c4cccc(CNCCN5CCNCC5)c4)c3)nc2c1.O=C(O)C(F)(F)F	92	18	29
CC[C@H](C)CNC(=O)c1cncc(-c2ccc(CN(C)C3CCN(C)CC3)cc2)c1.O=C(O)C(F)(F)F	100	97	0
Nc1nc(N)c2c(n1)CCC(c1ccccc1)C2 (stereo not drawn)	93	0	55
FC(F)(F)c1ccc2[nH]c(-c3ccc(-c4cccc(CNCc5ccccc5)c4)cc3)nc2c1.O=C(O)C(F)(F)F	100	43	0
O=C(Nc1cccc(Oc2ccccc2)c1)N[C@H]1CCN(Cc2ccc(OCCCN3CCCCC3)cc2)C1	100	70	94
N#Cc1cccc(CN2CCCN(Cc3ccc(C(=O)Nc4ccc(Cl)cc4)cc3)CC2)c1.O=C(O)C(F)(F)F	98	21	48
O=C(Cc1ccccc1)NC(c1ccco1)c1cc(Cl)c2cccnc2c1O (stereo not drawn)	89	93	44
CN(C)c1ccc(CN2CCC(CNC(=O)c3cc(-c4ccccc4F)cs3)C2)cc1.O=C(O)C(F)(F)F (stereo not drawn)	100	33	35

Compound	Inhibition (Plasmodium falciparum [1]) [%]	Inhibition (Plasmodium falciparum [2]) [%]	Inhibition (HepG2) [%]
Nc1ccc2nc(C=Cc3ccc(Cl)cc3)[nH]c2c1	91	83	19
O=C(c1cc(C(=O)Nc2ccccc2F)c(=O)n(-c2ccccc2F)c1)c1cc(Cl)ccc1O	98	80	2
CC(C)(C)c1ccc(S(=O)(=O)Nc2cc(Cl)ccc2Cn2ccc(N3CCNCC3)nc2=O)cc1.O=C(O)C(F)(F)F	95	74	0
CCN(CC)C(=O)c1cnc(-c2ccccc2)nc1Oc1cccc(Cl)c1	92	40	0
CCN1CCN(c2cc(C)c3cc(NC(=O)c4ccc(OC)c([N+](=O)[O-])c4)ccc3n2)CC1	100	93	25
Cc1ccc(NCc2cccc(F)c2)cc1S(=O)(=O)N[C@@H]1CCN(C#N)C1	89	83	13
CCCCCCOc1ccc(/C(N)=N\Cc2ccccc2)c2c1CCCC2.Cl	96	35	62
CC(=O)c1c[nH]c2ccc(/C=C/C(=O)NC3CCC(CCN4CCc5ccc(C#N)cc5CC4)CC3)cc12.Cl (stereo not drawn)	100	98	11
CCOc1ccc(NC(=O)c2ccc(CN3CCCN(Cc4cccc(O)c4)CC3)cc2)cc1.O=C(O)C(F)(F)F	85	9	44
O=C(Cc1cccc(OCCCN(Cc2cccc(C(F)(F)F)c2Cl)CC(c2ccccc2)c2ccccc2)c1)NCc1ccco1	94	84	2
CCOc1c(N2CCN(CCCCNC(=O)c3ccc(NC(=O)c4ccc(Cl)cc4)cc3)CC2)ccc2ccccc12.Cl	100	45	18
N#Cc1ccc(CN2CCC(Oc3ccc(NC(=O)c4cccs4)cc3)C2)cc1.O=C(O)C(F)(F)F (stereo not drawn)	82	65	5
CCOCc1cnc(C)nc1CNC(=O)c1c(C)[nH]c2ccc(C)cc12	84	65	8
O=C(Nc1cccc(-c2ccc(CN3CCNCC3)cc2)c1)c1cccc(Cl)c1.O=C(O)C(F)(F)F	92	4	30
O=C(N[C@@H](CC1CCCCC1)C(=O)NC1CC1)c1ccc(O)c(-c2cccc(C(F)(F)F)c2)c1	99	47	0
Cc1cc(OCC2CCN(c3ncc(C(=O)Nc4ccccc4)cc3Cl)CC2)ccc1F	91	87	27
O=C(Nc1cccc(CN2CCCN(Cc3ncc[nH]3)CC2)c1)c1ccc(Cl)c(Cl)c1.O=C(O)C(F)(F)F	100	16	8
Cn1cnc(CCNC(=O)c2ccc(-c3cccc(-c4nc5cc(F)ccc5[nH]4)c3)cc2)c1	100	24	23
COCCSc1nc2scc(C)c2c(=O)n1Cc1cccc(OC)c1	92	33	0
CN(C)Cc1cccc(CNC(=O)c2sccc2OCc2ccc(Cl)cc2)c1	90	88	7
Cc1ccccc1Nc1nc(Nc2ccccc2)c2ccccc2n1.Cl	100	21	19

Compound	Inhibition (Plasmodium falciparum [1]) [%]	Inhibition (Plasmodium falciparum [2]) [%]	Inhibition (HepG2) [%]
CCC(C)(C)NC(=O)C(c1cccc(OC)c1)N(C(=O)CNC(=O)c1cccs1)c1ccc2c(c1)OCCO2 (stereo not drawn)	100	76	0
CC(Cc1ccc(NC(=O)COc2ccc(CC(C)NCCc3cccc(Cl)c3)cc2)cc1)NCCc1cccc(Cl)c1 (stereo not drawn)	100	98	100
c1ccc(CSC2=NNC(c3ccccn3)S2)cc1 (stereo not drawn)	80	65	6
COc1ccccc1C1CC(c2ccc(C)cc2)=NN1C(=O)c1ccccc1 (stereo not drawn)	98	45	37
NCC1CCCN1Cc1cccc(-c2cccc(-c3nc4cc(F)ccc4[nH]3)c2)c1.O=C(O)C(F)(F)F (stereo not drawn)	100	65	10
Cc1ccc(C2CC(c3cccs3)=NN2C(=O)c2ccc(Br)o2)cc1 (stereo not drawn)	99	69	11
COc1ccc2nccc([C@@H](O)CN3CCC(NCc4ccc5c(c4)NC(=O)CS5)CC3)c2c1.O=C(O)C(=O)O	100	36	0
O=C(O)C(F)(F)F.O=C1CCCN1CCCNCc1cccc(-c2cccc(-c3nc4cc(F)ccc4[nH]3)c2)c1	100	69	6
CCN(CC)CCNC(=O)c1ccc(NC(=O)c2cc3c(C)nn(-c4ccc(Cl)cc4)c3s2)cc1.Cl	95	78	24
Cc1cccc2nc(-c3ccc(-c4ccc(CN5CCN(CCN6CCOCC6)CC5)cc4)s3)[nH]c12.O=C(O)C(F)(F)F	100	99	41
Nc1nc(N)c2cc(S(=O)(=O)c3ccc4ccccc4c3)ccc2n1	95	51	14
COCCNCc1nc(-c2ccc3c(Nc4ccc(Cl)cc4F)ccnc3c2)cs1	100	100	0
CCCCc1cc(NC2CCN(C)CC2)nc(Nc2ccccc2)n1	100	29	7
CC(=O)Nc1ccc(OCCCCN(Cc2ccccc2C(F)(F)F)c2ccc(C#N)c(C(F)(F)F)c2)cc1	80	47	0
O=C(NCCOc1ccccc1)[C@H](Cc1ccccc1)Nc1ccnc(NCC2CCCCC2)n1.O=C(O)C(F)(F)F	96	73	80
CC(=O)Nc1cccc(C(=O)Nc2ccc(-c3cccc(-c4nc5cc(F)ccc5[nH]4)c3)cc2)c1	96	8	90
O=C(O)C(F)(F)F.c1cc(CN2CCN(c3ccncc3)CC2)cc(-c2ccc(-c3nc4ccccc4[nH]3)cc2)c1	100	100	60
CCCCNS(=O)(=O)c1ccc(NC(=O)c2cc([N+](=O)[O-])ccc2Cl)cc1	92	47	12
O=C(Nc1cccc(CN2CCN(C(=O)c3ccccc3)CC2)c1)c1ccco1.O=C(O)C(F)(F)F	95	42	6
